Test results from PubChem BioAssay (EPA / NIEHS).
Activity calls are given as the source filed them. How the source made its calls: active means hit-call score of the fitted dose curve at least 0.9, where 1 is the maximum; inactive means score below 0.9.

Legend:
[1] = ATG_GLI_CIS: Attagene CIS-FACTORIAL HepG2 Assay for human Zinc Finger Protein GLI1 (AID 2282945); conditions: HepG2, Attagene cis-factorial reporter mRNA, GLI element; actives raise or lower the signal
In short: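 Bidirectional curve fits relative to DMSO, using reporter mRNA levels from RT-PCR plus capillary electrophoresis. Cells were HepG2 transiently carrying cis-regulated reporter constructs, harvested 24 h after dosing.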

[2] = molecular target: Bile acid receptor (Homo sapiens) (UniProt Q96RI1); test: ATG_IR1_CIS: Attagene CIS-FACTORIAL HepG2 Assay for human Nuclear Receptor Subfamily 1 Group H Member 4 (NR1H4), IR1 submotif (AID 2282946); conditions: IR1 reporter transcription, actives raise or lower the signal
Sequence of Bile acid receptor (Homo sapiens) (Q96RI1 whole entry, looked up): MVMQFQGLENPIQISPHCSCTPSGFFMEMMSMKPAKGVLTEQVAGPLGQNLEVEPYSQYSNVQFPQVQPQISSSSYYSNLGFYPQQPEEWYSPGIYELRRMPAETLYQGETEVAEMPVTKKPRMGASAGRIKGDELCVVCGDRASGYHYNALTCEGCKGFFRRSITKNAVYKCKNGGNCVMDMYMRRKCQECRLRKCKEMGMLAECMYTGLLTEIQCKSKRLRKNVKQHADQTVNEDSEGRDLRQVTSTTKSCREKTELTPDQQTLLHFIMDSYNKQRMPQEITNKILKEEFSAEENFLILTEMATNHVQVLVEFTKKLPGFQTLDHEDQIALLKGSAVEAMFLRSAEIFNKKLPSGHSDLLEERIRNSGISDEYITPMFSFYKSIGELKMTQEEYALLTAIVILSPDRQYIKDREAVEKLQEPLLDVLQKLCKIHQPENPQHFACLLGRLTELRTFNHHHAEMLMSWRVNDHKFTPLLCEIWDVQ
In short: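 HepG2 cells transiently transfected with multiplexed cis-element reporter units read endogenous transcription factor activity. After 24 h compound exposure, reporter mRNA was quantified by RT-PCR, fluorescent labelling, HpaI digestion and capillary electrophoresis; bidirectional fitting versus DMSO baseline.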

[3] = ATG_GRE_CIS: Attagene CIS-FACTORIAL HepG2 Assay for human Glucocorticoid Response Elements (GRE) (AID 2282947); conditions: HepG2 GRE cis-reporter, Attagene multiplex mRNA; actives raise or lower the signal
In short: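 Multiplexed cis-reporter mRNA induction, HepG2, 24 h post-dose. RT-PCR, FAM-labelled, HpaI-digested amplicons by CE. Bidirectional fit vs DMSO.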

[4] = ATG_ISRE_CIS: Attagene CIS-FACTORIAL HepG2 Assay for human Interferon Regulatory Factor 1 (IRF1) binding to an Interferon-Stimulated Response Element (ISRE) (AID 2282948); conditions: HepG2 ISRE cis-reporter (Attagene), mRNA transcription readout; actives raise or lower the signal
In short: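 Multiplexed mRNA reporter readout in human liver HepG2 cells: cis-element-driven reporters transfected, compound added for 24 h, transcripts amplified, fluorescently labelled and sized by capillary electrophoresis; curve fitting bidirectional against DMSO.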

[5] = ATG_M_32_CIS: Attagene CIS-FACTORIAL HepG2 Assay for M32 Transcription Factor (Internal Marker) (AID 2282949); conditions: HepG2 Attagene cis-factorial M32 reporter, mRNA; actives raise or lower the signal;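 further: background control marker of the multiplexed CIS panel rather than a real target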
In short: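 Using DMSO as baseline, bidirectional curve fits were applied to reporter mRNA signals. These came from transiently transfected HepG2 cells exposed for 24 h, with RNA analysed by RT-PCR, FAM primer extension, HpaI digestion and CE.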

[6] = ATG_M_06_CIS: Attagene CIS-FACTORIAL HepG2 Assay for M06 Transcription Factor (Internal Marker) (AID 2282950); conditions: HepG2 Attagene CIS-FACTORIAL M06 internal marker reporter; actives raise or lower the signal
In short: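 Read-out is fluorescence of labelled reporter cDNA fragments resolved by capillary electrophoresis after RT-PCR. Cells: HepG2 carrying transfected cis-promoter reporter units, treated 24 h. Gain or loss of signal fitted relative to DMSO.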

[7] = molecular target: Hypoxia-inducible factor 1-alpha (Homo sapiens) (UniProt Q16665); test: ATG_HIF1a_CIS: Attagene CIS-FACTORIAL HepG2 Assay for human Hypoxia Inducible Factor 1 (HIF1A) (AID 2282951); conditions: HepG2 Attagene cis-factorial HIF1a reporter transcription; actives raise or lower the signal
Sequence of Hypoxia-inducible factor 1-alpha (Homo sapiens) (Q16665 whole entry, looked up): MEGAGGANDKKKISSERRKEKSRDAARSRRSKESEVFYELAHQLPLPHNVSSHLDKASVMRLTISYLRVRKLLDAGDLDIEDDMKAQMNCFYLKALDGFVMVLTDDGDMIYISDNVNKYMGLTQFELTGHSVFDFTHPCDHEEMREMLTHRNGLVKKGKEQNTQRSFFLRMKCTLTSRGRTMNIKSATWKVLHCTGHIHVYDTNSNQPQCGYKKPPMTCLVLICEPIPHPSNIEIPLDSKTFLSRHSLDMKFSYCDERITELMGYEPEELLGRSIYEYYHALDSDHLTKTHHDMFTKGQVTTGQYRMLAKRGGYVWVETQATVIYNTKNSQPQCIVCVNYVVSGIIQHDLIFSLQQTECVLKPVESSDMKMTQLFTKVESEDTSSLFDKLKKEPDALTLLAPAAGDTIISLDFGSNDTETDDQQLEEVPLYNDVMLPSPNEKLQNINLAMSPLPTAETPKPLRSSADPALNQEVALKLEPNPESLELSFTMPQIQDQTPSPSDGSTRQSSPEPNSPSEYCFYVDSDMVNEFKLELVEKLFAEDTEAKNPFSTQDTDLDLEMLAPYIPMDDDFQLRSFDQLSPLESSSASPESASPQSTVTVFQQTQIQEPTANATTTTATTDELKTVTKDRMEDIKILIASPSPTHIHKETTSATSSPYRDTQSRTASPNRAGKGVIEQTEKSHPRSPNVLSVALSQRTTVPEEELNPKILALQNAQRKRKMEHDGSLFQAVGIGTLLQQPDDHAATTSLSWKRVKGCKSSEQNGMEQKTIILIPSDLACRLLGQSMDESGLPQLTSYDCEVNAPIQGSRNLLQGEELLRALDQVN
In short: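 Activity is fitted in both directions relative to DMSO. Reporter transcripts are read by RT-PCR, fluorescent primer extension and capillary electrophoresis after 24 h chemical treatment. The cells are HepG2 carrying transiently transfected cis-element-driven reporter units responding to endogenous factors.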

[8] = molecular target: Hepatocyte nuclear factor 6 (Homo sapiens) (UniProt Q9UBC0); test: ATG_HNF6_CIS: Attagene CIS-FACTORIAL HepG2 Assay for human Hepatocyte Nuclear Factor 6 (HNF6) (AID 2282952); conditions: HepG2 Attagene cis-factorial HNF6 reporter transcription; actives raise or lower the signal
Sequence of Hepatocyte nuclear factor 6 (Homo sapiens) (Q9UBC0 whole entry, looked up, the tested form may be a part): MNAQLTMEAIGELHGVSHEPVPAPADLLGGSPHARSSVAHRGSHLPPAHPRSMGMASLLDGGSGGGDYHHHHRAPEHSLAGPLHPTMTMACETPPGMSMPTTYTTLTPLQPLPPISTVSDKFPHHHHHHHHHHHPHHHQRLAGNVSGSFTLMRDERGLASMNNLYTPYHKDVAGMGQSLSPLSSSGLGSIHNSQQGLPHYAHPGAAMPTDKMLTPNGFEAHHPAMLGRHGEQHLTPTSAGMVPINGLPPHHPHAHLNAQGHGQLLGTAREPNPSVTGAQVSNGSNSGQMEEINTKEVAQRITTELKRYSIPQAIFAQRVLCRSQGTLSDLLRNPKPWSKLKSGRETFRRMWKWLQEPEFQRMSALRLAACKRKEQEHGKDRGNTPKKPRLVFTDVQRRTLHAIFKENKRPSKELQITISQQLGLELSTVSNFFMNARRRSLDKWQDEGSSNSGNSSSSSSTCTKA
In short: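 Twenty-four-hour chemical treatment of reporter-transfected HepG2 cells precedes RNA isolation, DNase-treated reverse transcription and PCR of reporter sequences. Labelled fragments are sized by capillary electrophoresis and fitted bidirectionally versus DMSO.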

[9] = molecular target: Heat shock factor protein 1 (Homo sapiens) (UniProt Q00613); test: ATG_HSE_CIS: Attagene CIS-FACTORIAL HepG2 Assay for human Heat Shock Transcription Factor 1 (HSE) (AID 2282953); conditions: HepG2 HSE cis-reporter, Attagene RNA transcription; actives raise or lower the signal
Sequence of Heat shock factor protein 1 (Homo sapiens) (Q00613 whole entry, looked up): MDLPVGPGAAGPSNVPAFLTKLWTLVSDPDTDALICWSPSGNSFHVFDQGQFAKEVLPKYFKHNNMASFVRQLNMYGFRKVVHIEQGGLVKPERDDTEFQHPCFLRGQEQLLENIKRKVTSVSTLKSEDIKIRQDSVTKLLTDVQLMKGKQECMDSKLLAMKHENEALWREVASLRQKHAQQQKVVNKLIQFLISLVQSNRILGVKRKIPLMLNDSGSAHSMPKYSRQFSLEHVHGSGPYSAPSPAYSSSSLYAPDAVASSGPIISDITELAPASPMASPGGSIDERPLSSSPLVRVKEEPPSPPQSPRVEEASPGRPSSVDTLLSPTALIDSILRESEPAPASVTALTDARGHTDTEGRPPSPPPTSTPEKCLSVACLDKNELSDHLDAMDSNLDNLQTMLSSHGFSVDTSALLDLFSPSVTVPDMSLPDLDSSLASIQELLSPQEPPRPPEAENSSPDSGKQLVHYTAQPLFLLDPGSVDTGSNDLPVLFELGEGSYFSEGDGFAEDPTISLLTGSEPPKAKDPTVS
In short: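 HepG2, transient MRTU transfection, cis-promoter reporters (endogenous TF activity). 24 h compound. RNA → oligo(dT) RT → PCR → 6-FAM primer extension → HpaI cut → CE. Bidirectional fit vs DMSO.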

[10] = ATG_MRE_CIS: Attagene CIS-FACTORIAL HepG2 Assay for human Metal Responsive Element (MRE) (AID 2282954); conditions: HepG2 MRE cis-reporter transcription, Attagene multiplex; actives raise or lower the signal
In short: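 Multiplexed cis-reporter assay in human HepG2 liver cells, 24 h incubation with test chemical. Reporter transcripts measured by RT-PCR and capillary electrophoresis; values from bidirectional curve fitting versus DMSO.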

Structure (SMILES) | outcome [1] | outcome [2] | outcome [3] | outcome [4] | outcome [5] | outcome [6] | outcome [7] | outcome [8] | outcome [9] | AC50 [10] | AC50 [1] | AC50 [2] | AC50 [4] | AC50 [7] | AC50 [9] | outcome [10]
CCn1c2ccccc2c2ccccc21 | inactive | inactive | inactive | inactive | inactive | inactive | inactive | inactive | inactive | 73.9 µM (active) |  |  |  |  |  | 
CCN=C1C=CC(=C(c2ccc(N(CC)CC)cc2)c2ccc(N(CC)CC)cc2)c2ccccc21 |  |  | inactive |  | inactive | inactive |  | inactive |  | 1.03 µM (active) | 5.55 µM (active) | 0.911 µM (active) | 0.916 µM (active) | 1.1 µM (active) | 1.01 µM (active) | 
Nc1c(Br)cc([N+](=O)[O-])cc1Br | inactive | inactive | inactive | inactive | inactive | inactive | inactive | inactive | inactive |  |  |  |  |  |  | inactive
NCC(F)(F)C(F)(F)C(F)(F)C(F)(F)C(F)(F)C(F)(F)F | inactive | inactive | inactive | inactive | inactive | inactive | inactive | inactive | inactive |  |  |  |  |  |  | inactive
Cc1ccc(O)c(-n2nc3ccccc3n2)c1 | inactive | inactive | inactive | inactive | inactive | inactive | inactive | inactive | inactive |  |  |  |  |  |  | inactive
CCCCCC/C=C/CCCCCCCC(=O)O | inactive | inactive | inactive | inactive | inactive | inactive | inactive | inactive | inactive |  |  |  |  |  |  | inactive
O=S(=O)(O)c1ccc(Cl)cc1 | inactive | inactive | inactive | inactive | inactive | inactive | inactive | inactive | inactive |  |  |  |  |  |  | inactive
C=CCOC(=O)CC(C)C | inactive | inactive | inactive | inactive | inactive | inactive | inactive | inactive | inactive |  |  |  |  |  |  | inactive
CCCCCCCCCCCC(=O)Cl | inactive | inactive | inactive | inactive | inactive | inactive | inactive | inactive | inactive |  |  |  |  |  |  | inactive
OCCC(O)CO (stereo not given) | inactive | inactive | inactive | inactive | inactive | inactive | inactive | inactive | inactive |  |  |  |  |  |  | inactive
OCCCCC(F)(F)C(F)(F)C(F)(F)C(F)(F)F | inactive | inactive | inactive | inactive | inactive | inactive | inactive | inactive | inactive |  |  |  |  |  |  | inactive
C=CC(=O)OCC(F)(F)C(F)(F)C(F)(F)COC(=O)C=C | inactive | inactive | inactive |  | inactive | inactive | inactive | inactive | inactive | 33.2 µM (active) |  |  | 35.9 µM (active) |  |  | 
CCOCN(C(=O)CS(=O)(=O)O)c1c(C)cccc1CC | inactive | inactive | inactive | inactive | inactive | inactive | inactive | inactive | inactive |  |  |  |  |  |  | inactive
CCC(Cc1c(I)cc(I)c(N)c1I)C(=O)O (stereo not given) | inactive | inactive | inactive |  | inactive | inactive | inactive | inactive | inactive |  |  |  | 88.5 µM (active) |  |  | inactive
O=C1OC(=O)c2ccc3c4c(ccc1c24)C(=O)OC3=O | inactive | inactive | inactive | inactive | inactive | inactive | inactive | inactive | inactive |  |  |  |  |  |  | inactive
O=S(=O)(O)CCC(F)(F)C(F)(F)C(F)(F)C(F)(F)C(F)(F)C(F)(F)C(F)(F)C(F)(F)F | inactive |  | inactive | inactive | inactive | inactive | inactive | inactive | inactive |  |  | 39.9 µM (active) |  |  |  | inactive
OCC(F)(F)C(F)(F)C(F)(F)C(F)(F)C(F)(F)C(F)(F)C(F)(F)C(F)(F)CO | inactive | inactive | inactive | inactive | inactive | inactive | inactive | inactive | inactive |  |  |  |  |  |  | inactive
O=C(O)C(F)(F)C(F)(F)C(F)(F)OC(F)(F)F | inactive | inactive | inactive | inactive | inactive | inactive | inactive | inactive | inactive |  |  |  |  |  |  | inactive
NC(=O)C(F)(F)C(F)(F)C(F)(F)C(F)(F)C(F)(F)C(F)(F)C(F)(F)F | inactive | inactive | inactive | inactive | inactive | inactive | inactive | inactive | inactive |  |  |  |  |  |  | inactive
O=C(O)CCC(F)(F)C(F)(F)C(F)(F)F | inactive | inactive | inactive | inactive | inactive | inactive | inactive | inactive | inactive |  |  |  |  |  |  | inactive
O=C(F)C1(F)C(F)(F)C(F)(F)C(F)(F)C(F)(F)C1(F)F | inactive | inactive | inactive | inactive | inactive | inactive | inactive | inactive | inactive |  |  |  |  |  |  | inactive
CC1CCCCC1 | inactive | inactive | inactive | inactive | inactive | inactive | inactive | inactive | inactive |  |  |  |  |  |  | inactive
